TDP1 cell noCPT = qHTS for Inhibitors of human tyrosyl-DNA phosphodiesterase 1 (TDP1): qHTS in cells in absence of CPT. DT40 Tdp1-/- hTDP1 cells, no CPT, ATP luminescence, 48 h. Potency, µM (titrated, usually from 46.2 µM), most hits filed as inhibitors. 15% of 420,000 active. AID 686978, 2013; note: nearly all actives have a fitted effect of over 55% in size
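No-CPT arm: Tdp1-/-;hTDP1 DT40 cells (400/well) plus compounds, incubated ≥48 hr at 37 °C. Readout CellTiter-Glo luminescence.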
HT1080 IDH1KD tx = HT-1080 IDH1 knockdown cell toxicity (counter line); HT-1080 IDH1 knockdown viability, ATP luminescence, 48 h; Potency, µM (titrated, usually from 46.1 µM), most hits filed as cytotoxic; 2% of 360,000 active; AID 686971
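After a 2 h attachment period, IDH1KD HT-1080 cells took pin-transferred compound for 48 h at 37 °C; ATP-based luminescence after 10 min room-temperature reagent incubation reported viability.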
HT1080NT lethal = kills 2HG-producing HT-1080-NT fibrosarcoma cells. HT-1080-NT fibrosarcoma viability, CellTiter-Glo ATP luminescence, 48 h. Potency, µM (doses to about 46.1 µM), usual class: cytotoxic. AID 686970. 1.6% of 360,000 active;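 note: NT is the 2HG producing partner of a matched IDH1 knockdown line; nearly all actives have a fitted effect of over 55% in size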
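Compounds were tested in concentration-response format on HT-1080-NT cells for 48 hours at 37 degrees C. Cell viability came from CellTiter-Glo luminescence; curves were classified by r2, response magnitude and activity.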
IL-1B inflam inh = inhibitors of inflammasome signaling (IL-1 beta secretion); THP-1 LPS/ATP IL-1B secretion, AlphaLISA, 16 h; active compounds read low; activity change, % at 57.5 µM; 4.7% of 360,000 active; AID 743279; in the data active = activity change below about -50%; inconclusive = mostly about -30% to -49%
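Secreted IL-1B measured by AlphaLISA bead assay after 16 h compound exposure of THP-1 cells; compounds (final up to 57.5 uM) added 1 h before LPS (250 ng/mL) and ATP (1.25 mM) stimulation; lower signal means less secretion.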
DT40 TDP1 CPT = DT40-hTDP1 cell growth loss with CPT. chicken DT40 Tdp1-/-;hTDP1 cells + 20 nM CPT, ATP luminescence, 48 h. Potency, µM (doses to about 46.2 µM), most hits filed as inhibitors. 12% of 420,000 active; note: nearly all actives have a fitted effect of over 55% in size
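Chicken DT40 Tdp1-/- cells complemented with human TDP1, 400 cells/well, exposed to compounds plus 20 nM camptothecin for at least 48 h at 37 C; viability read as ATP content by CellTiter-Glo luminescence.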
Of the large screens only hits and unclear results are named; the others gave an inactive call; ! = not confirmed by another sample. Only some compounds are listed: those with a hit (about 19% of all), similar ones and a draw of the others. Unless noted, calls come from the whole dose curve; as a rule, active = well fitted curve in the direction sought with a large enough effect; inconclusive = small, poorly fitted or top-dose-only effect, or another doubt; inactive = no such curve, though single readings can be large; an effect the other way counts as inactive or inconclusive.

C/C(=N\NC(=S)NCCc1ccccc1)c1ccc(Cl)cc1Cl	TDP1 cell noCPT 16.4µM, HT1080 IDH1KD tx inconclusive, HT1080NT lethal inconclusive, DT40 TDP1 CPT inconclusive
CCC(CO)Oc1cc(NC(=O)c2cccc(Cl)c2)c2ncn(C(C)C)c2c1 (configuration not stated)	TDP1 cell noCPT inconclusive, IL-1B inflam inh inconclusive, DT40 TDP1 CPT inconclusive
Cc1cnc(C(=O)OCC(=O)c2ccc(F)c(F)c2)cn1	none
Cc1ccccc1Nc1c(-c2ccc(Cl)s2)nc2ccccn12	TDP1 cell noCPT inconclusive (no result: IL-1B inflam inh)
O=C(CCl)Nc1ccc(S(=O)(=O)Nc2nccs2)cc1	TDP1 cell noCPT inconclusive, HT1080 IDH1KD tx 13µM, HT1080NT lethal inconclusive, IL-1B inflam inh inconclusive, DT40 TDP1 CPT inconclusive
CC1(C)CN(C2CCCCC2)C(=O)[C@H]1CC(=O)Nc1ccc(Br)cc1	TDP1 cell noCPT 18µM, DT40 TDP1 CPT inconclusive
CC(C)/C=N/NC(=O)c1ccc(Cl)cc1	TDP1 cell noCPT inconclusive, DT40 TDP1 CPT inconclusive
Cc1cc(S(=O)(=O)Nc2ccccc2C)ccc1F	none
CCOC(=O)c1ccccc1NC(=O)CN(c1ccccc1C)S(C)(=O)=O	TDP1 cell noCPT 16.4µM, DT40 TDP1 CPT inconclusive
C[C@H](CO)N1C[C@H](C)[C@@H](CN(C)C(=O)Cc2ccccc2)OCCCC[C@H](C)Oc2ccc(NC(=O)NC3CCCCC3)cc2C1=O	TDP1 cell noCPT inconclusive, DT40 TDP1 CPT inconclusive
Cc1cccc(NC(=O)c2ccc(OCc3c(C)noc3C)cc2)n1	TDP1 cell noCPT 13µM, DT40 TDP1 CPT inconclusive
CCOC(=O)c1c(C)[nH]c(C(=O)N/N=C\c2ccccc2Cl)c1C	TDP1 cell noCPT 16µM, HT1080 IDH1KD tx 15µM, HT1080NT lethal inconclusive, DT40 TDP1 CPT 16µM
CC1=CC(=NOC(=O)/C=C/c2ccccc2)C=C(C)C1=O	TDP1 cell noCPT 13µM, HT1080 IDH1KD tx inconclusive, HT1080NT lethal inconclusive, IL-1B inflam inh -65, DT40 TDP1 CPT 21µM
CCOC(=O)N1CCN(C(=O)C[C@@H]2C[C@@]3(C(=O)OC)CC(C)(C)CC=C3N(Cc3ccc4c(c3)OCO4)C2=O)CC1	TDP1 cell noCPT 18µM, DT40 TDP1 CPT 12µM
O=C(Nc1nc(-c2ccc(F)c(F)c2)cs1)Nc1ccc(F)cc1F	TDP1 cell noCPT 0.651µM, DT40 TDP1 CPT 1.64µM
Cc1ccc(NC(=O)CSc2nc3nccnc3c(=O)n2CCc2c[nH]c3ccccc23)cc1C	TDP1 cell noCPT 12µM, DT40 TDP1 CPT 13µM (no result: HT1080 IDH1KD tx, HT1080NT lethal, IL-1B inflam inh)
CCOC(=O)N1CCN(C(=O)c2ccccc2NC(=O)COc2ccccc2)CC1	TDP1 cell noCPT 16µM, DT40 TDP1 CPT inconclusive
O=C(COC(=O)c1ccc(O)cc1O)Nc1ccc2c(c1)OCCO2	TDP1 cell noCPT 9.2µM, DT40 TDP1 CPT 9.2µM
CC(C)C1C(=O)Nc2ccc(S(=O)(=O)NCc3ccc(Cl)cc3)cc21 (configuration not stated)	TDP1 cell noCPT 16µM, DT40 TDP1 CPT 23µM (no result: HT1080 IDH1KD tx, HT1080NT lethal, IL-1B inflam inh)
CCOC(=O)CCCCC1C(CCCC(=O)OCC)C=NN1C (configuration not stated)	DT40 TDP1 CPT inconclusive
Cc1ccc(-n2c(=O)c3oc4ccccc4c3n(CC(=O)Nc3ccccc3)c2=O)cc1C	none (no result: HT1080 IDH1KD tx, HT1080NT lethal, IL-1B inflam inh)
Cc1cc(-c2nnnn2-c2cc(Cl)cc(Cl)c2)no1	none
CC(C)CCNc1nc2c(c(=O)n(Cc3cccc(F)c3)c(=O)n2C)n1C	TDP1 cell noCPT inconclusive, HT1080 IDH1KD tx inconclusive, HT1080NT lethal inconclusive, DT40 TDP1 CPT 26µM
COC(=O)c1ccc(NC(=S)NC2CC3CCC2C3)cc1 (configuration not stated)	TDP1 cell noCPT 21µM, HT1080 IDH1KD tx inconclusive, HT1080NT lethal inconclusive, DT40 TDP1 CPT 18µM
Cc1ccc(-c2ccnc(-n3ncc(C(=O)N4CCCCC4c4cccnc4)c3C3CC3)n2)o1 (configuration not stated)	none (no result: HT1080 IDH1KD tx, HT1080NT lethal, IL-1B inflam inh)
CNC(=O)c1[nH]cnc1C(=O)N[C@@H](Cc1ccccc1)C(=O)OC(C)(C)C	DT40 TDP1 CPT inconclusive
c1ccc(C2c3[nH]c4ccccc4c3CCN2Cc2cccn2-c2ccccn2)nc1 (configuration not stated)	TDP1 cell noCPT inconclusive, DT40 TDP1 CPT inconclusive
O=C(c1ccc2c(c1)N(Cc1cccc(F)c1)C(=O)c1ccccc1S2)N1CCCC1	TDP1 cell noCPT inconclusive, DT40 TDP1 CPT 21µM (no result: HT1080 IDH1KD tx, HT1080NT lethal, IL-1B inflam inh)
Cc1nn(-c2ccc(N3CCOCC3)nn2)c(C)c1CCC(=O)NCc1ccc(OC(C)C)cc1	none (no result: HT1080 IDH1KD tx, HT1080NT lethal, IL-1B inflam inh)
O=c1[nH]/c(=C/c2ccc3c(c2)OCO3)c(=O)[nH]/c1=C\c1ccc2c(c1)OCO2	none (no result: HT1080 IDH1KD tx, HT1080NT lethal, IL-1B inflam inh)
CC(=O)Nc1ccc(NC(=O)CN(C)CC(=O)Nc2ccccc2Br)cc1	none
COCc1cc(=O)[nH]c(SCCS(=O)(=O)c2ccc(Cl)cc2Cl)n1	TDP1 cell noCPT inconclusive, DT40 TDP1 CPT 21µM
O=C(/C=C/c1ccccc1)c1ccc(NC2=NCCCS2)cc1	TDP1 cell noCPT 12µM, IL-1B inflam inh -102, DT40 TDP1 CPT 15µM
Cc1[nH]n(-c2ccccc2)c(=O)c1/C=N/NC(=O)c1cccc([N+](=O)[O-])c1	TDP1 cell noCPT 0.65µM, HT1080 IDH1KD tx inconclusive, HT1080NT lethal inconclusive, DT40 TDP1 CPT 0.26µM
COc1ccc(Cn2c(=O)sc3ccccc3c2=O)cc1	none
C[C@H]1CC[C@]2(O[C@H](CCO)C[C@H](O)[C@H]2O)O1	none
O=C(NCc1ccco1)C1Cc2ccccc2CN1S(=O)(=O)c1ccccc1F (configuration not stated)	TDP1 cell noCPT inconclusive, IL-1B inflam inh inconclusive, DT40 TDP1 CPT 18µM
COc1ccc2sc(-c3ccc(N(C)C)cc3)c(C#CCCO)c2c1	TDP1 cell noCPT 16µM, HT1080 IDH1KD tx inconclusive, HT1080NT lethal 16µM, DT40 TDP1 CPT inconclusive
O=C(CN1C(=O)NC2(CCc3ccccc32)C1=O)Nc1ccccc1C(F)(F)F (configuration not stated)	none
CCCCN(C)C(=O)c1sc(=O)n(Cc2ccccc2C#N)c1C	TDP1 cell noCPT inconclusive, DT40 TDP1 CPT 13µM
CCNc1nc(NCC)n2c(SCC(=O)Nc3ccc(F)cc3[N+](=O)[O-])nnc2n1	none
Cc1onc(-c2c(F)cccc2Cl)c1C(=O)Nc1sc2c(c1C#N)CCC(C(C)(C)C)C2 (configuration not stated)	TDP1 cell noCPT 16µM, IL-1B inflam inh inconclusive, DT40 TDP1 CPT inconclusive
CCC[N+](CC#CCO)(CC#Cc1ccccc1)CCC	none
CCOC(=O)C1CCN(C(=O)c2sc3nc(-c4ccccc4)cn3c2C)CC1	TDP1 cell noCPT 18.4µM, DT40 TDP1 CPT inconclusive
CCN(CC(=O)NC1CCS(=O)(=O)C1)C(=O)c1cc(OC)c(OC)c(OC)c1 (configuration not stated)	none
CCN(Cc1ccccc1)C(=O)CN1C(=O)NC2(CC(C)CC(C)(C)C2)C1=O (configuration not stated)	TDP1 cell noCPT inconclusive, DT40 TDP1 CPT inconclusive
Cc1cccc(N2CCN(c3ccc4cc(S(=O)(=O)N5CCCCC5)ccc4n3)CC2C)c1 (configuration not stated)	TDP1 cell noCPT 16.4µM, DT40 TDP1 CPT 11.6µM
Cc1c(C)c2ccc(OC(C)C(=O)N3CC[C@@]4(O)CCCC[C@H]4C3)cc2oc1=O (some centres not stated)	TDP1 cell noCPT inconclusive, DT40 TDP1 CPT inconclusive
CCC(=O)N1c2ccccc2CC1C(=O)NCc1ccc(CC)cc1 (configuration not stated)	none (no result: HT1080 IDH1KD tx, HT1080NT lethal, IL-1B inflam inh)
O=C(COc1ccc([N+](=O)[O-])cc1Cl)NCCc1ccccc1	TDP1 cell noCPT inconclusive

Screening results deposited in PubChem BioAssay by National Center for Advancing Translational Sciences (NCATS).
